# Laboratory results from the supplement of paper PMC8728848.
# The sample as a whole holds a higher share of the strongest signals than the screen did.
# Columns and labels:
# Test in all cases: glycan array binding signal (z-score within array); higher = stronger binding
# Conditions in all cases: glycan notation: IUPAC condensed, linker removed
# [1] = molecular target: Gal3S4S(b1-4)GlcNAc
# Summary of the method: (§1)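 Glycan array data were curated from 3228 arrays in the Consortium for Functional Glycomics database and kept only where the protein sequence was available. Glycan names were converted to IUPAC-condensed notation, and columns mapping to the same glycan were averaged. The binding signal is a within-array Z-score, averaged across arrays of the same protein sequence at different concentrations or buffers and across linkers. Negative Z-scores can be read as non-binding.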
# [2] = molecular target: GalNAc3S(b1-4)GlcNAc3S
# Summary of the method: as §1
# [3] = molecular target: GlcNAc(b1-2)[GlcNAc(b1-4)]Man(a1-3)[GlcNAc(b1-4)][GlcNAc(b1-2)[GlcNAc(b1-6)]Man(a1-6)]Man(b1-4)GlcNAc(b1-4)[Fuc(a1-6)]GlcNAc
# Summary of the method: as §1
# [4] = molecular target: GlcNAc(b1-3)Fuc
# Summary of the method: as §1
# [5] = molecular target: GlcNAc(b1-3)Gal(b1-4)GlcNAc
# Summary of the method: as §1
# [6] = molecular target: GlcNAc(b1-4)GlcNAc
# Summary of the method: as §1
# [7] = molecular target: Kdn(a2-3)Gal(b1-4)[Fuc(a1-3)]GlcNAc
# Summary of the method: as §1
# [8] = molecular target: Man(a1-2)Man(a1-2)Man(a1-6)[Man(a1-3)]Man
# Summary of the method: as §1
# [9] = molecular target: Man(a1-2)Man(a1-3)[Man(a1-2)Man(a1-6)]Man(a1-6)[Man(a1-2)Man(a1-2)Man(a1-3)]Man
# Summary of the method: as §1
# [10] = molecular target: MurNAc(b1-4)GlcNAc
# Summary of the method: as §1
# [11] = molecular target: Neu5Ac(a2-3)Gal(b1-3)GlcNAc(b1-2)Man(a1-3)[Neu5Ac(a2-3)Gal(b1-3)GlcNAc(b1-2)Man(a1-6)]Man(b1-4)GlcNAc(b1-4)GlcNAc
# Summary of the method: as §1
# [12] = molecular target: Neu5Ac(a2-3)Gal(b1-3)GlcNAc(b1-3)GalNAc
# Summary of the method: as §1
# [13] = molecular target: Neu5Ac(a2-3)Gal(b1-3)GlcNAc(b1-4)Gal(b1-4)Glc
# Summary of the method: as §1
# [14] = molecular target: Neu5Ac(a2-3)Gal(b1-3)[Fuc(a1-4)]GlcNAc(b1-3)Gal(b1-3)[Fuc(a1-4)]GlcNAc
# Summary of the method: as §1
# [15] = molecular target: Neu5Ac(a2-3)Gal(b1-4)GlcNAc(b1-3)Gal
# Summary of the method: as §1
# [16] = molecular target: Neu5Ac(a2-3)Gal(b1-4)GlcNAc(b1-6)[Gal(b1-3)]GalNAc
# Summary of the method: as §1
# [17] = molecular target: Neu5Ac(a2-3)Gal(b1-4)[Fuc(a1-3)]GlcNAc(b1-6)[Gal(b1-3)]GalNAc
# Summary of the method: as §1
# [18] = molecular target: Neu5Ac(a2-3)[GalNAc(b1-4)]Gal(b1-4)GlcNAc(b1-3)GalNAc
# Summary of the method: as §1
# [19] = molecular target: Neu5Ac(a2-6)Gal(b1-4)GlcNAc(b1-2)Man(a1-3)[Neu5Ac(a2-3)Gal(b1-4)GlcNAc(b1-2)Man(a1-6)]Man(b1-4)GlcNAc(b1-4)GlcNAc
# Summary of the method: as §1
# [20] = molecular target: Neu5Ac(a2-6)Gal(b1-4)GlcNAc(b1-2)[Neu5Ac(a2-6)Gal(b1-4)GlcNAc(b1-4)]Man(a1-3)[GlcNAc(b1-4)][Neu5Ac(a2-6)Gal(b1-4)GlcNAc(b1-4)Man(a1-6)]Man(b1-4)GlcNAc(b1-4)GlcNAc
# Summary of the method: as §1
# [21] = molecular target: Neu5Ac(a2-6)Gal(b1-4)GlcNAc(b1-2)[Neu5Ac(a2-6)Gal(b1-4)GlcNAc(b1-6)]Man(a1-6)[Neu5Ac(a2-6)Gal(b1-4)GlcNAc(b1-2)Man(a1-3)][GlcNAc(b1-4)]Man(b1-4)GlcNAc(b1-4)GlcNAc
# Summary of the method: as §1
# [22] = molecular target: Neu5Ac(a2-8)Neu5Ac(a2-3)Gal(b1-4)Glc
# Summary of the method: as §1
# [23] = molecular target: Neu5Ac(a2-8)Neu5Ac(a2-8)Neu5Ac(a2-8)Neu5Ac(a2-3)[GalNAc(b1-4)]Gal(b1-4)Glc
# Summary of the method: as §1
# [24] = molecular target: Neu5Ac9Ac(a2-3)Gal(b1-4)GlcNAc
# Summary of the method: as §1
binder,measurement,setting,value
"DC-Sign (Homo sapiens), Q9NNX6 (protein) MSDSKEPRLQQLGLLEEEQLRGLGFRQTRGYKSLAGCLGHGPLVLQLLSFTLLAGLLVQVSKVPSSISQEQSRQDAIYQNLTQLKAAVGELSEKSKLQEIYQELTQLKAAVGELPEKSKLQEIYQELTRLKAAVGELPEKSKLQEIYQELTWLKAAVGELPEKSKMQEIYQELTRLKAAVGELPEKSKQQEIYQELTRLKAAVGELPEKSKQQEIYQELTRLKAAVGELPEKSKQQEIYQELTQLKAAVERLCHPCPWEWTFFQGNCYFMSNSQRNWHDSITACKEVGAQLVVIKSAEEQNFLQLQSSRSNRFTWMGLSDLNQEGTWQWVDGSPLLPSFKQYWNRGEPNNVGEEDCAEFSGNGWNDDKCNLAKFWICKKSAASCSRDEEQFLSPAPATPNPPPA",glycan array binding signal (z-score),[1],-0.195
same,glycan array binding signal (z-score),[2],-0.101
same,glycan array binding signal (z-score),[3],-0.179
same,glycan array binding signal (z-score),[4],-0.17
same,glycan array binding signal (z-score),[5],-0.089
same,glycan array binding signal (z-score),[6],-0.109
same,glycan array binding signal (z-score),[7],-0.1
same,glycan array binding signal (z-score),[8],4.51
same,glycan array binding signal (z-score),[9],8.32
same,glycan array binding signal (z-score),[10],0.01
same,glycan array binding signal (z-score),[11],-0.202
same,glycan array binding signal (z-score),[12],-0.142
same,glycan array binding signal (z-score),[13],-0.183
same,glycan array binding signal (z-score),[14],1.83
same,glycan array binding signal (z-score),[15],-0.186
same,glycan array binding signal (z-score),[16],-0.171
same,glycan array binding signal (z-score),[17],-0.164
same,glycan array binding signal (z-score),[18],-0.171
same,glycan array binding signal (z-score),[19],-0.097
same,glycan array binding signal (z-score),[20],-0.183
same,glycan array binding signal (z-score),[21],-0.167
same,glycan array binding signal (z-score),[22],-0.177
same,glycan array binding signal (z-score),[23],-0.19
same,glycan array binding signal (z-score),[24],-0.175
